What was measured:
Assay in all cases: DAPPL (digital affinity profiling via proximity ligation, sequencing); 10 mM Tris-HCl pH 7.5, 50 mM NaCl, 1 mM DTT, 4% glycerol, room temperature, 30 min; GST-TFs on glutathione beads, 16-mer random dsDNA library, 0.1% formaldehyde crosslink after washing; high values mean tight binding
Details in all cases: protein: recombinant; tags: N-terminal GST; dsDNA, one strand shown
[1] = target: T1, ERF (Homo sapiens, UniProt P50548 1-548)
T1 sequence: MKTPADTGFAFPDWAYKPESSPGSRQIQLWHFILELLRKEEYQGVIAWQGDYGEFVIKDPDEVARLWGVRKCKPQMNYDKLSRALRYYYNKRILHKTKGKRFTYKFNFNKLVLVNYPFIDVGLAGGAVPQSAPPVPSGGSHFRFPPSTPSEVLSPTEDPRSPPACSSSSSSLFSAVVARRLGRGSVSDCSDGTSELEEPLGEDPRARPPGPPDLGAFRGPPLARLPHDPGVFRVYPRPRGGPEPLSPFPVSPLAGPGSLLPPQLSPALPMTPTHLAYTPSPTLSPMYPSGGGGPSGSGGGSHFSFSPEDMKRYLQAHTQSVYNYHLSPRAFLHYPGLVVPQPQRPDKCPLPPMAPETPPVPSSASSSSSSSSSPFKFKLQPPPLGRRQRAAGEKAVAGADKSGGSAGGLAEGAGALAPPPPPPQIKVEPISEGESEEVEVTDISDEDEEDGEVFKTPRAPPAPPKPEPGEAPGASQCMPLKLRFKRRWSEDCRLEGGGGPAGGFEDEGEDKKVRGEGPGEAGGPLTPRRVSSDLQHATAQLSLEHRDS
Method in brief: (§1)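 Each value of binding signal is a hexamer's read frequency for a factor divided by the same hexamer's frequency in the tag-only sample. Barcoded, bead-captured GST fusions of human transcription factors made in yeast were pooled with that sample and incubated with 200 nmole of a random double-stranded 16-mer DNA library in Tris/NaCl/DTT/glycerol buffer at room temperature for 30 min. Washing, 0.1% formaldehyde crosslinking, proximity ligation, PCR and Illumina NextSeq500 sequencing followed.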

[2] = target: T2, ETV3L (Homo sapiens, UniProt Q6ZN32 1-361)
T2 sequence: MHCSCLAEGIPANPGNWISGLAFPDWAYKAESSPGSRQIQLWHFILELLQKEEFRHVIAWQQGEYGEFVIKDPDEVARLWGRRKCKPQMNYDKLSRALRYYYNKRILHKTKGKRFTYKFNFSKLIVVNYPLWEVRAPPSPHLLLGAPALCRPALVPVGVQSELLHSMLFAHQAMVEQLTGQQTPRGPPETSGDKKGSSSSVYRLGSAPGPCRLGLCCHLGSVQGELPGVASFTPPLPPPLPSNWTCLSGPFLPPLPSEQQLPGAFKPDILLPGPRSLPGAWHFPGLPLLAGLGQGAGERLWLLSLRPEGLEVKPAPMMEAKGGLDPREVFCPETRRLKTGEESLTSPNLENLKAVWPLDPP
Method in brief: as §1

[3] = target: T3, ETS2 (Homo sapiens, UniProt P15036 1-469)
T3 sequence: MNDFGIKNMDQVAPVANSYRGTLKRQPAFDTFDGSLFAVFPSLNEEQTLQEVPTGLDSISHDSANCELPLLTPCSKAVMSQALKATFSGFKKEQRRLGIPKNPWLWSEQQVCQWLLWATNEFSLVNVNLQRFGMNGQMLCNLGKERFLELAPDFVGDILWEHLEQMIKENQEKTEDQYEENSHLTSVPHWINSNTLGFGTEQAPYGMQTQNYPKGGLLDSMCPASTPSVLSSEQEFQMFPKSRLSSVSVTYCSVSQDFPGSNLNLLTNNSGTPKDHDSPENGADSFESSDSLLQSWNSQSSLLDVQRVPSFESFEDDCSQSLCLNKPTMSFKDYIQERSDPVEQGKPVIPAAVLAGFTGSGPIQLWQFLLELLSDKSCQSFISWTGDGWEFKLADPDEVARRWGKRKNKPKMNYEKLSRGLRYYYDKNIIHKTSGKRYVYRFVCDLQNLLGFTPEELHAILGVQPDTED
Method in brief: as §1

[4] = target: T4, SPDEF (Homo sapiens, UniProt O95238 1-335)
T4 sequence: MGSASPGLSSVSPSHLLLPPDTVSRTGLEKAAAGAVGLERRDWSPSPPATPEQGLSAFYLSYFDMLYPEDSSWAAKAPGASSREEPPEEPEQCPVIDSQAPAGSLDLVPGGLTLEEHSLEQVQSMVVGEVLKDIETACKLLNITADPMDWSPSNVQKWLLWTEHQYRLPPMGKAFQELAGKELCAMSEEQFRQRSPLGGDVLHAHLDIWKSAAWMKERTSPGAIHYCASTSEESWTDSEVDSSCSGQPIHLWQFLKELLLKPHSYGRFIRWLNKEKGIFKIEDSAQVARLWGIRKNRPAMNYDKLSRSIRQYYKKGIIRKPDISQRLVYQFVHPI
Method in brief: as §1

[5] = target: T5, ETV7 (Homo sapiens, UniProt Q9Y603 1-341)
T5 sequence: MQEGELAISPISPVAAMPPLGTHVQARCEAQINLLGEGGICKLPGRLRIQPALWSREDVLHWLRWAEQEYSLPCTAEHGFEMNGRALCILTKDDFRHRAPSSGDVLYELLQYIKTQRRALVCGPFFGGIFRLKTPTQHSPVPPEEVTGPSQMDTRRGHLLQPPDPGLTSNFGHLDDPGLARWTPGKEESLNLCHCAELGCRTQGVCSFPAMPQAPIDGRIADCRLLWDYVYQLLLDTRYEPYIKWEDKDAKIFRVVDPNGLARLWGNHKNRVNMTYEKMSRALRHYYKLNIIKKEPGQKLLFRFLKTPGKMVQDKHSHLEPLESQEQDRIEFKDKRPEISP
Method in brief: as §1

[6] = target: T6, ELF5 (Homo sapiens, UniProt Q9UKW6-2 1-255)
T6 sequence: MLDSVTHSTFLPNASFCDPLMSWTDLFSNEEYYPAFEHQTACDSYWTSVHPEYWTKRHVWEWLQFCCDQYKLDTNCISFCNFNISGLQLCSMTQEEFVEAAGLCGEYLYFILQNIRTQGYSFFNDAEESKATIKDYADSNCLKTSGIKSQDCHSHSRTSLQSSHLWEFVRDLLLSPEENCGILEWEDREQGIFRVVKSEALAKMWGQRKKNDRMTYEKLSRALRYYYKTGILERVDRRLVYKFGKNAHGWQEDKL
Method in brief: as §1

[7] = target: T7, ETV3 (Homo sapiens, UniProt P41162-2 1-143)
T7 sequence: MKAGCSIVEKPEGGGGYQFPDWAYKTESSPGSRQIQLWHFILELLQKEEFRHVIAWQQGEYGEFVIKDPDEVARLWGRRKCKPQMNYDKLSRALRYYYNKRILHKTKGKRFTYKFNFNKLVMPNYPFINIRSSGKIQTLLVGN
Method in brief: as §1

[8] = target: ETV6 (Homo sapiens, UniProt P41212 1-452)
Method in brief: as §1

Sequence of ETV6 (P41212 whole entry): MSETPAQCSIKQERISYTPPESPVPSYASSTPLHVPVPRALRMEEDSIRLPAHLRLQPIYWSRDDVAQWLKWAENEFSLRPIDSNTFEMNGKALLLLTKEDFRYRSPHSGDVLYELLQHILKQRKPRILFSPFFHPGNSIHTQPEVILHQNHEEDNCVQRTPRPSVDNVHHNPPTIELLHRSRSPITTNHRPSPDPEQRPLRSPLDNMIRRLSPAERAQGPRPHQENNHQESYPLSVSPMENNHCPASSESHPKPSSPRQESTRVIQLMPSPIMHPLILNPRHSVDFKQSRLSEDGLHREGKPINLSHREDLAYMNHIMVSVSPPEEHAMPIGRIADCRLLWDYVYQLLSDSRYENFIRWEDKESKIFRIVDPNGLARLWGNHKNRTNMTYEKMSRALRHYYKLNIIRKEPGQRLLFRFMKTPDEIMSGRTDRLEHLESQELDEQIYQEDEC

Sequence | binding signal [1] | binding signal [2] | binding signal [3] | binding signal [4] | binding signal [5] | binding signal [6] | binding signal [7] | binding signal [8]
TCGTCT | 1.4 fold enrichment (6-mer frequency, TF over GST control) | 1.43 fold enrichment (6-mer frequency, TF over GST control) | 1.46 fold enrichment (6-mer frequency, TF over GST control) | 1.37 fold enrichment (6-mer frequency, TF over GST control) | 1.21 fold enrichment (6-mer frequency, TF over GST control) | 1.32 fold enrichment (6-mer frequency, TF over GST control) | 1.23 fold enrichment (6-mer frequency, TF over GST control) | 1.34 fold enrichment (6-mer frequency, TF over GST control)
TTATTG | 1.37 fold enrichment (6-mer frequency, TF over GST control) | 1.37 fold enrichment (6-mer frequency, TF over GST control) | 1.27 fold enrichment (6-mer frequency, TF over GST control) | 1.21 fold enrichment (6-mer frequency, TF over GST control) | 1.4 fold enrichment (6-mer frequency, TF over GST control) | 1.2 fold enrichment (6-mer frequency, TF over GST control) | 1.34 fold enrichment (6-mer frequency, TF over GST control) | 1.27 fold enrichment (6-mer frequency, TF over GST control)
CTACGG | 1.37 fold enrichment (6-mer frequency, TF over GST control) | 1.42 fold enrichment (6-mer frequency, TF over GST control) | 1.16 fold enrichment (6-mer frequency, TF over GST control) | 1.17 fold enrichment (6-mer frequency, TF over GST control) | 1.28 fold enrichment (6-mer frequency, TF over GST control) | 1.24 fold enrichment (6-mer frequency, TF over GST control) | 1.29 fold enrichment (6-mer frequency, TF over GST control) | 1.19 fold enrichment (6-mer frequency, TF over GST control)
CCCCAT | 1.16 fold enrichment (6-mer frequency, TF over GST control) | 1.29 fold enrichment (6-mer frequency, TF over GST control) | 1.32 fold enrichment (6-mer frequency, TF over GST control) | 1.3 fold enrichment (6-mer frequency, TF over GST control) | 1.19 fold enrichment (6-mer frequency, TF over GST control) | 1.39 fold enrichment (6-mer frequency, TF over GST control) | 1.31 fold enrichment (6-mer frequency, TF over GST control) | 1.25 fold enrichment (6-mer frequency, TF over GST control)
AAGCCT | 1.17 fold enrichment (6-mer frequency, TF over GST control) | 1.23 fold enrichment (6-mer frequency, TF over GST control) | 1.22 fold enrichment (6-mer frequency, TF over GST control) | 1.02 fold enrichment (6-mer frequency, TF over GST control) | 1.3 fold enrichment (6-mer frequency, TF over GST control) | 1.2 fold enrichment (6-mer frequency, TF over GST control) | 1.3 fold enrichment (6-mer frequency, TF over GST control) | 1.23 fold enrichment (6-mer frequency, TF over GST control)
TTACGG | 1.36 fold enrichment (6-mer frequency, TF over GST control) | 1.22 fold enrichment (6-mer frequency, TF over GST control) | 1.43 fold enrichment (6-mer frequency, TF over GST control) | 1.32 fold enrichment (6-mer frequency, TF over GST control) | 1.16 fold enrichment (6-mer frequency, TF over GST control) | 1.32 fold enrichment (6-mer frequency, TF over GST control) | 1.17 fold enrichment (6-mer frequency, TF over GST control) | 1.26 fold enrichment (6-mer frequency, TF over GST control)
CTAATG | 1.2 fold enrichment (6-mer frequency, TF over GST control) | 1.17 fold enrichment (6-mer frequency, TF over GST control) | 1.25 fold enrichment (6-mer frequency, TF over GST control) | 1.11 fold enrichment (6-mer frequency, TF over GST control) | 1.3 fold enrichment (6-mer frequency, TF over GST control) | 1.23 fold enrichment (6-mer frequency, TF over GST control) | 1.16 fold enrichment (6-mer frequency, TF over GST control) | 1.3 fold enrichment (6-mer frequency, TF over GST control)
ACCTAA | 1.17 fold enrichment (6-mer frequency, TF over GST control) | 1.18 fold enrichment (6-mer frequency, TF over GST control) | 1.17 fold enrichment (6-mer frequency, TF over GST control) | 1.19 fold enrichment (6-mer frequency, TF over GST control) | 1.18 fold enrichment (6-mer frequency, TF over GST control) | 1.14 fold enrichment (6-mer frequency, TF over GST control) | 1.03 fold enrichment (6-mer frequency, TF over GST control) | 1.18 fold enrichment (6-mer frequency, TF over GST control)
TCTACT | 1.42 fold enrichment (6-mer frequency, TF over GST control) | 1.51 fold enrichment (6-mer frequency, TF over GST control) | 1.41 fold enrichment (6-mer frequency, TF over GST control) | 1.42 fold enrichment (6-mer frequency, TF over GST control) | 1.32 fold enrichment (6-mer frequency, TF over GST control) | 1.37 fold enrichment (6-mer frequency, TF over GST control) | 1.2 fold enrichment (6-mer frequency, TF over GST control) | 1.41 fold enrichment (6-mer frequency, TF over GST control)
TAAGTT | 1.18 fold enrichment (6-mer frequency, TF over GST control) | 1.4 fold enrichment (6-mer frequency, TF over GST control) | 1.38 fold enrichment (6-mer frequency, TF over GST control) | 1.42 fold enrichment (6-mer frequency, TF over GST control) | 1.36 fold enrichment (6-mer frequency, TF over GST control) | 1.29 fold enrichment (6-mer frequency, TF over GST control) | 1.27 fold enrichment (6-mer frequency, TF over GST control) | 1.49 fold enrichment (6-mer frequency, TF over GST control)
ACTTTG | 1.25 fold enrichment (6-mer frequency, TF over GST control) | 1.2 fold enrichment (6-mer frequency, TF over GST control) | 1.18 fold enrichment (6-mer frequency, TF over GST control) | 1.14 fold enrichment (6-mer frequency, TF over GST control) | 1.11 fold enrichment (6-mer frequency, TF over GST control) | 1.25 fold enrichment (6-mer frequency, TF over GST control) | 1.42 fold enrichment (6-mer frequency, TF over GST control) | 1.18 fold enrichment (6-mer frequency, TF over GST control)
AAAAGC | 1.15 fold enrichment (6-mer frequency, TF over GST control) | 1.23 fold enrichment (6-mer frequency, TF over GST control) | 1.15 fold enrichment (6-mer frequency, TF over GST control) | 1.07 fold enrichment (6-mer frequency, TF over GST control) | 1.35 fold enrichment (6-mer frequency, TF over GST control) | 1.26 fold enrichment (6-mer frequency, TF over GST control) | 1.22 fold enrichment (6-mer frequency, TF over GST control) | 1.26 fold enrichment (6-mer frequency, TF over GST control)
CCACTA | 1.11 fold enrichment (6-mer frequency, TF over GST control) | 1.13 fold enrichment (6-mer frequency, TF over GST control) | 1.14 fold enrichment (6-mer frequency, TF over GST control) | 1.09 fold enrichment (6-mer frequency, TF over GST control) | 1.04 fold enrichment (6-mer frequency, TF over GST control) | 1.06 fold enrichment (6-mer frequency, TF over GST control) | 1.03 fold enrichment (6-mer frequency, TF over GST control) | 1.07 fold enrichment (6-mer frequency, TF over GST control)
TGACCG | 1.41 fold enrichment (6-mer frequency, TF over GST control) | 1.41 fold enrichment (6-mer frequency, TF over GST control) | 1.55 fold enrichment (6-mer frequency, TF over GST control) | 1.44 fold enrichment (6-mer frequency, TF over GST control) | 1.49 fold enrichment (6-mer frequency, TF over GST control) | 1.4 fold enrichment (6-mer frequency, TF over GST control) | 1.53 fold enrichment (6-mer frequency, TF over GST control) | 1.36 fold enrichment (6-mer frequency, TF over GST control)
ACATCT | 1.24 fold enrichment (6-mer frequency, TF over GST control) | 1.24 fold enrichment (6-mer frequency, TF over GST control) | 1.27 fold enrichment (6-mer frequency, TF over GST control) | 1.26 fold enrichment (6-mer frequency, TF over GST control) | 1.49 fold enrichment (6-mer frequency, TF over GST control) | 1.3 fold enrichment (6-mer frequency, TF over GST control) | 1.17 fold enrichment (6-mer frequency, TF over GST control) | 1.29 fold enrichment (6-mer frequency, TF over GST control)
